The first assay has as its target NXF3. Kind of assay: pooled miR-30 sensor sort-seq; sequence = guide strand. The conditions noted are these: shRNA.
Turning to TAATTTGGGGAACAATTCCAGG, the sensor-assay potency score (higher = more potent) is -1.33.

For the sequence TGCATCTCCATCTTGCTGCTGA, the sensor-assay potency score (higher = more potent) was -0.136.

Take TGCTCTTCTTTGAACAACTTGA: the sensor-assay potency score (higher = more potent) is -0.684.

Consider TTCATAGTGAAACTCAACTGGG, for which the sensor-assay potency score (higher = more potent) was -0.55.

As for AATCTTGCCACTGACATTCTTC, the sensor-assay potency score (higher = more potent) is -0.451.

For the sequence TTGAACAACTTGATCAGTGTGA, the sensor-assay potency score (higher = more potent) is 0.976.

Consider TTATCTGCTCCACCTTTTCTGA, for which the sensor-assay potency score (higher = more potent) is -1.35.

As for TTGCTCTTCTTTGAACAACTTG, the sensor-assay potency score (higher = more potent) was -0.818.

With TTACAGGTTGGTAACCTCTTGT, the sensor-assay potency score (higher = more potent) was found to be 0.125.

With TTCTTCAACATCTCAGATCCAA, the sensor-assay potency score (higher = more potent) turned out to be 0.0512.

On to TTGACAAAGATTGATATCTTTT, for which the sensor-assay potency score (higher = more potent) was -1.25.

With TTTTCTGACTTCAGCTCCCTGT, the sensor-assay potency score (higher = more potent) is -0.506.

The next assay has as its target NXF5. The assay is described as above. Conditions: shRNA.
Regarding TACAGTTTGTTGTTGCACAAGT, the sensor-assay potency score (higher = more potent) is -0.398.

In the case of ATTTCTTTCAGTGATCTTCAGG, the sensor-assay potency score (higher = more potent) is -1.08.

Take TTACATAGGCAGACTGGTCCGA: the sensor-assay potency score (higher = more potent) came out at 0.61.

Take TTCGTGGACATTTTGTGTGCTT: the sensor-assay potency score (higher = more potent) is -0.318.

TACATAGGCAGACTGGTCCGAG: the sensor-assay potency score (higher = more potent) is -0.391.

Consider TCTTTCAGTGATCTTCAGGGTG, for which the sensor-assay potency score (higher = more potent) is -0.168.

These data come from the OligoGym collection.
Further: reference of the scale not given here.
